# ELG1 DNA repair – ELG1-dependent DNA repair inhibition; HEK293T ELG1-luciferase reporter, luminescence, 16 h; DNA damage induced by 5-fluorouridine; Potency, µM (top dose mostly 46.1 µM), without a hit: top-dose activity change, negative = inhibition, usual class: inhibitors; 330,000 compounds, 2.3% hits; AID 504467; note: % is set by controls: 0 for no effect and ±100 for the full control effect; nearly all actives have a fitted effect of over 55% in size
#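 Quantitative HTS, concentration-response format. 2,000 cells/well co-treated with 5-fluorouridine and compound, 16 hr in 5% CO2 at 37 °C; ONE-Glo luminescence read after 30 min.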
# Rab9 prom act – Rab9 promoter activation | Huh7 Rab9 promoter-luciferase reporter, luminescence, 24 h | Potency, µM (series often up to 9.22 µM), without a hit: top-dose activation, negative = inhibition, usual class: activators | 320,000 compounds, 2.8% hits; note: % of control where 0% means no effect; nearly all actives have a fitted effect of over 60% in size
#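 Quantitative HTS format; Huh7 Rab9-luciferase reporter cells (1500/well) receive compound 2 h post-plating, incubate 24 h at 37 °C, then get luciferase reagent for 10 min before luminescence reading.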
# FLuc modulator – firefly luciferase modulation, counter-screen for miR-21 project; AID 588342; P08659; purified FLuc, Km substrates, luminescence inhibition; 360,000 compounds, 6.9% hits; Potency, µM (top dose mostly 57.5 µM), for the others: at the top dose activity change, negative = inhibition, usual class: inhibitors;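 note: plate controls were vehicle for no effect and reference inhibitor for full effect; nearly all actives have a fitted effect of over 55% in size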
# Target sequence (P08659 whole entry, looked up): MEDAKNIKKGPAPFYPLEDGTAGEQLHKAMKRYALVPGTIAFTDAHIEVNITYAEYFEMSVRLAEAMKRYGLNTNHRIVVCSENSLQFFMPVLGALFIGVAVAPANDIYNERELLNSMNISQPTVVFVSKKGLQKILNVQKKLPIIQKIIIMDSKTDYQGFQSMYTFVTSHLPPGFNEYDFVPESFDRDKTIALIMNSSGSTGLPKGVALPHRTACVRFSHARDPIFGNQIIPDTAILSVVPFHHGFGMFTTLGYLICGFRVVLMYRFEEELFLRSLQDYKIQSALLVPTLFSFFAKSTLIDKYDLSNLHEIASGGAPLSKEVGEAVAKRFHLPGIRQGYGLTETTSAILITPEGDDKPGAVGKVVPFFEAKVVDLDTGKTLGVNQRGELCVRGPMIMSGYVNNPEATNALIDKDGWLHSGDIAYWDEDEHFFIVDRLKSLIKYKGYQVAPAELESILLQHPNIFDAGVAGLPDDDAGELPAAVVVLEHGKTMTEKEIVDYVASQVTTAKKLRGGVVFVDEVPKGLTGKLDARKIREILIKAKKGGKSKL
#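 Purified P. pyralis luciferase (10nM final) with 10uM D-luciferin and 10uM ATP (Km levels) in 50mM Tris acetate pH 7.5, 10mM Mg acetate, 0.01% Tween-20, 0.05% BSA; qHTS 6-point titration, ~60 µM downward; luminescence read.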
# SMN2 splice enh – increases expression of the SMN2 splice variant. 210,000 compounds, 2.8% hits. HEK293 SMN2-luciferase splicing reporter, luminescence, 30-36 h. Potency, µM (titrated, usually from 46.1 µM), without a hit: at the highest dose activity change, positive = activation, actives largely listed as activators; note: % of control where 0% means no effect; nearly all actives have a fitted effect of over 55% in size
#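 qHTS luciferase splicing reporter: luminescence rises when SMN2 exon 7 is included in transfected HEK293 cells. Compound exposure lasted 30-36 h at 37C, with 4.5 mM final sodium butyrate as control, followed by a ONE-Glo read.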
# NPC1 prom act – NPC1 promoter activation; Huh7 NPC1 promoter luciferase reporter, 24 h; Potency, µM (highest dose often 9.22 µM), inactives show at the top dose activation, most hits filed as activators; 320,000 compounds, 2.4% hits; note: % of control where 0% means no effect; nearly all actives have a fitted effect of over 60% in size
#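 Huh7 cells stably carrying NPC1 promoter–luciferase, plated in Opti-MEM with 10% FBS for 2 h, were exposed to compound in DMSO for 24 h at 37 °C; luciferase reagent was added for 10 min and luminescence read.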
# ELG1 genotoxic – induces genotoxicity in HEK293T cells with luciferase-tagged ELG1; HEK293T ELG1-luciferase reporter, luminescence, 16 h; Potency, µM (highest dose often 46 µM), for the others: top-dose activity change, positive = activation, usual class: activators; 330,000 compounds, 1.3% hits; AID 504466; note: % of control where 0% means no effect; nearly all actives have a fitted effect of over 60% in size
#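 Reporter readout depends on ELG1 protein level, which increases with genetic stress. After 16 hr compound exposure at 37 °C, luciferase activity was quantified using ONE-Glo.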
# The depositor's hits bear a star; ? = inconclusive; / = no result given; [ ] = another dose, or the depositor's remark. Most compounds without a hit are left out; they make up all but 9.4% or so of the library. Calls come from the whole dose curve; as a rule, active = well fitted curve in the direction sought with a large enough effect; inconclusive = small, poorly fitted or top-dose-only effect, or another doubt; inactive = no such curve, though single readings can be large; an effect the other way counts as inactive or inconclusive. Potency is the fitted concentration of half-maximal effect.
SMILES,ELG1 DNA repair,Rab9 prom act,FLuc modulator,SMN2 splice enh,NPC1 prom act,ELG1 genotoxic
Cc1ccc(/C=N/Nc2ncc(Cl)cc2Cl)s1,?,?,6µM*,?,3.5µM*,?
CCCN1CCC(=O)N([C@H](CSc2ccc(OC)cc2)CC(C)C)CC1,?,?,15µM*,/,?,?
CN(C)S(=O)(=O)Oc1ccc(C(=O)Nc2cccc(Cl)c2)cc1,?,?,12µM*,13µM*,?,?
O=C1C(=O)N(CCN2CCOCC2)C(c2ccccn2)/C1=C(/O)c1ccc(F)cc1 (stereo not drawn),0%,-5%,-2%,1%,5%,3%
N#Cc1cc(C(=O)c2ccccc2OCC(=O)Nc2ccccc2Cl)cn(C2CCCCC2)c1=O,?,-1%,2%,-9%,-3%,-3%
CCSc1nnc(NC(=O)c2ccc3c(c2)OCO3)s1,?,1.6µM*,6.7µM*,10µM*,2.5µM*,2.1µM*
O=c1[nH]c2ccccc2nc1/C=C/c1ccc(Cl)cc1,?,0.89µM*,?,/,3.2µM*,9.2µM*
Cc1ccc(CNC(=O)c2oc3ccc(S(=O)(=O)N4CCC(C)CC4)cc3c2C)cc1,/,/,1%,-28%,/,/
COc1ccccc1NC(=O)c1oc2ccccc2c1NC(=O)c1cccc(OC)c1OC,/,/,-2%,-2%,/,/
CN(C)c1ccc(/C=C/c2ccc3c4ccccc4ccc3[n+]2-c2ccccc2)cc1,1.5µM*,-41%,27µM*,-50%,-47%,-4%
COc1ccc(C(=O)CSc2nc(-c3ccccn3)nc(C)c2Cl)cc1,16µM*,-3%,-13%,/,3%,-12%
CC(=O)c1cccc(NC(=O)c2ccc(-c3ccccc3[N+](=O)[O-])o2)c1,?,3.2µM*,3.4µM*,10µM*,?,?
O=C(O)Cc1[nH]cnc1C(=O)O,/,/,/,-2%[9.22 µM],/,/
CSc1ccc(CCNC(=O)Cn2nc(C)n3c(cc4sccc43)c2=O)cc1,/,/,-2%,-7%,/,/
COc1cc(C(=O)Nc2ccc3oc(-c4ccccc4)nc3c2)cc(OC)c1OC,/,/,-18%,13%,/,/
COc1ccc(C(=O)Nc2ccc(S(=O)(=O)N3CCOCC3)cc2)cc1OC,-2%,-6%,2%,13%,0%,0%
CCCCN(C)C(=O)c1ccc2c(c1)NC(=O)C(CC(C)C)N2 (stereo not drawn),/,/,1%,/,/,/
COc1ccc(/C=C2\CCC(C3CCCC3)C2=O)cc1 (stereo not drawn),?,3.5µM*,0.48µM*,/,4µM*,?
CC(=O)Nc1ccc(Nc2ncnc3c2cnn3-c2ccccc2)cc1,?,?,-8%,-12%,?,9%
CN(c1ccccc1)S(=O)(=O)c1cccc(NC(=O)c2cc(=O)c3ccccc3o2)c1,15µM*,-15%,-1%,-48%,-4%,-16%
NNc1nc(Nc2ccccc2)nc(Nc2ccccc2)n1,16µM*,0%,?,-4%,9%,-2%
O=C(N/N=C\c1cccc(Cl)c1)c1ccc(Cn2cccn2)o1,3%,-2%,12µM*,3%,-3%,1%
CCCn1c(SCC(=O)N2CCN(c3ccc(OC)cc3)CC2)nc2c1c(=O)n(C)c(=O)n2C,21µM*,-9%,5%,-39%,2%,-16%
O=C(Nc1ccc2oc(=O)ccc2c1)c1ccc2ccccc2c1,?,?,9.5µM*,/,?,9%
O=C(Nc1nccs1)c1sc2cc(Cl)ccc2c1Cl,?,4µM*,2.7µM*,?,3.5µM*,13%
SMILES,ELG1 DNA repair,Rab9 prom act,FLuc modulator,SMN2 splice enh,NPC1 prom act,ELG1 genotoxic
Cc1cc2ncn(C(=O)c3ccc(F)cc3)c2cc1C,10%,-4%,13µM*,/,2%,2%
COCCN1C(=O)c2[nH]nc(-c3ccccc3O)c2C1c1ccc(Cl)c(Cl)c1 (stereo not drawn),/,/,-2%,-43%,/,/
Cc1ccc(/C(N)=N/OC(=O)c2cccc(F)c2)cc1,?,16%,3µM*,/,14%,?
CC1CCCN(c2ccc(C(=O)NCc3ccccc3)cn2)C1 (stereo not drawn),?,?,?,?,17%,5%
COc1ccc(CNC(=O)c2ccc(-c3nc(CSc4ccc(C)cc4)c(C)o3)cc2)c(OC)c1,/,/,-6%,/,/,/
CCc1ccc(N=C2N=C(N)c3ccccc32)cc1,?,29%,2.7µM*,?,-3%,?
Cc1nc(SCC(N)=O)c([N+](=O)[O-])[nH]1,9%,-6%,-2%,13%,-2%,-1%
CC(=O)c1ccc(NC(=O)c2cc(-c3ccc(Cl)c(Cl)c3)on2)cc1,/,/,4%,6%,/,/
COc1ccc(C(=O)O/N=C(\N)c2ccc(OC)c(OC)c2)cc1,?,?,7.6µM*,/,26%,?
CC1(C)Cc2c(sc(NC(=S)NC(=O)c3ccccc3)c2C(=O)O)CO1,-3%,7%,?,2%,2%,-1%
CC1CCc2c(sc3ncn(Cc4ccc(C(=O)O)cc4)c(=O)c23)C1 (stereo not drawn),?,19%,21µM*,28%,20%,?
O=C(Nc1cccc2ccccc12)N1CC=C(c2ccccc2)CC1,0%,1%,-14%,-6%,3%,1%
CCCn1c2ccccc2c2nnc(SC(CC)C(=O)Nc3cc(C)on3)nc21 (stereo not drawn),23µM*,-6%,0%,-12%,-5%,-1%
CCC(=O)Nc1nc(C)c(-c2csc(Nc3cccc(C(=O)O)c3)n2)s1,22%,-3%,11µM*,27%,-1%,-5%
COc1ccccc1/C=C/c1nc(C#N)c(NCc2ccccc2)o1,/,/,?,3%,/,/
S=c1[nH]nc(-c2ccccc2)n1/N=C/c1ccc(-c2ccccc2Cl)o1,22%,-3%,-6%,?,-5%,-8%
O=C(/C=C/c1cccnc1)c1ccccc1O,5%,-1%,17µM*,/,-4%,8%
Cn1c(SCc2ccc(F)cc2)nnc1-c1cccs1,?,4µM*,19µM*,?,2.2µM*,?
O=C(N/N=C/c1ccc(Br)cc1)c1ccc(F)cc1,?,24%,6µM*,13µM*,?,?
Cc1ccc2nc(NC(=O)/C=C/c3ccc4c(c3)OCO4)sc2c1,?,0%,3%,-59%,4%,?
